# Source: PubChem (Broad Institute)
# Tgondii IFNg: inhibitors of Toxoplasma gondii growth with IFN-gamma; Toxoplasma gondii growth in IFN-gamma-treated host cells; stronger effect = lower value; activity change, negative = inhibition, % (no concentration beside the values); actives 3.8% (n = 69,000); AID 1259416; in the data active = activity change below about -70%, passing the limit was not always enough;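 note: host cells are HeLa cells infected with Toxoplasma gondii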
# A number is an active result; i = inactive; ! = not confirmed by another sample. This is one part of a sample in which hits are shown more often than they occur.
SMILES,Tgondii IFNg
Cc1nn(CC(=O)NCc2cccs2)c(=O)c2nc(-c3ccccc3)sc12,i
Cc1oc(C2CCN(C(=O)Nc3cccc(Cl)c3C)CC2)nc1C(=O)N(C)C,i
C=CCNC(=O)C1(Cc2ccc(-c3ccccc3F)cc2)CCCNC1 (centres undefined),i
COc1cccc(C(=O)N2CCC(N3CCCC3)CC2C(=O)O)c1 (centres undefined),i
CC(C)Cn1c(CN(C)Cc2ncc[nH]2)nc2ccccc21,-84
O=C(NCc1ccc2c(c1)OCO2)[C@H]1C=CCN1S(=O)(=O)c1cccc2nonc12,i
CCc1ccc(-c2cc(C(=O)N3CCNC(=O)C3CCO)[nH]n2)cc1 (centres undefined),i
CCc1cccc(NC(=O)Cn2c(=O)cc(C(=O)N3CCCC3)c3ccccc32)c1,i
CN(C)CCCNC(=O)c1cc(-c2cnc(-c3ccccc3)nc2)cn1C,i
O=C(C1CC2C=CC1O2)N1CCCC(c2cc(C(F)F)n3ncnc3n2)C1 (centres undefined),i
Cc1cc(=O)c(C(=O)N2CCCC(N(C)Cc3ccccc3)C2)c[nH]1 (centres undefined),i
COCCN1C[C@@H]2CN(C(=O)c3ccncc3)C[C@H]2C1=O,i
CN(C)CC1(O)CCCN(C(=O)CCOc2ccccc2)C1 (centres undefined),i
Fc1cccc2c(OC3CCN(Cc4ccccc4)CC3)cc(C(F)(F)F)nc12,-94.4
CCN(CC)Cc1cnc2c(C(=O)NCc3ccoc3)cnn2c1,i
C[C@H]1CN([C@@H](C)CO)S(=O)(=O)c2ccc(Br)cc2O[C@H]1CN(C)C(=O)Nc1ccccc1F,i
Cc1cc(C)n(CCC(=O)N2CCN(Cc3ccco3)C(CCO)C2)c(=O)n1 (centres undefined),i
OC1(C(F)(F)F)CC(c2cccs2)=NO1 (centres undefined),i
COC(=O)c1cc(C)nc2c1c(=O)n(Cc1nc(-c3ccccc3)oc1C)c(=O)n2C,i
CCn1cc(CN2CCCC(OCc3cccnc3)C2)cn1 (centres undefined),i
O=C(c1ccccc1Br)N1CCc2c([nH]c3ccccc23)C1c1ccc(F)cc1 (centres undefined),i
Cc1ccc2[nH]c(C(=O)N3CCCC3c3cc(C)no3)c(C)c2c1 (centres undefined),i
COc1ccc(C(=O)N(Cc2ccc(F)cc2)C2(C(=O)NCc3ccccc3)CCN(C(C)=O)CC2)cc1,i
COc1ccc(S(=O)(=O)Nc2ccc(S(=O)(=O)Nc3cc(C)on3)cc2)cc1,i
O=C(C1CCN(c2nc3ccccc3s2)CC1)N1CCc2ccccc21,i
SMILES,Tgondii IFNg
COc1ccc(Oc2cccc(Oc3ccc(OC)cc3)c2C#N)cc1,i
COc1ccc2cc1Oc1ccc(cc1)C[C@H]1c3c(cc4c(c3Oc3cc5c(cc3OC)CCN(C)[C@@H]5C2)OCO4)CCN1C,i
COCCN1C(=O)N(C2Cc3ccccc3C2)C(=O)C12CCN(Cc1sccc1C)CC2,i
C[C@@H]1CN([C@H](C)CO)S(=O)(=O)c2ccc(C#Cc3ccccc3F)cc2O[C@@H]1CN(C)C(=O)Cc1cccnc1,-99.0
CC1(C)Cc2ccccc2CN1C(=O)c1cn(CC2CCCNC2)nn1 (centres undefined),i
CN(Cc1ccccc1)C(=O)c1cc2cccnc2n(Cc2ccccc2)c1=O,i
Cc1ccc2c(c1)c(CNC(C)CCn1cccn1)nn2C (centres undefined),i
O=C(O)CC(CC(=O)Nc1nn[nH]n1)c1ccccc1 (centres undefined),i
CCCN1C(=O)CCc2cc(NC(=O)c3ccsc3)ccc21,i
CC(C)(C)c1ccc(-c2nc(-c3ccc(Cl)cc3)no2)cc1,i
O=C(CN1CCCC1Cn1cccn1)Nc1nc(-c2ccc(F)cc2)cs1 (centres undefined),-77
Cc1[nH]nc2ccc(-c3cncc(OC[C@@H](N)Cc4ccccc4)c3)cc12,-78
O=C(O)CSCCCC(=O)Nc1ccc(Br)cc1,i
CCC(CN1CCOCC1)NC(=O)Cc1coc2cc(C)cc(C)c12 (centres undefined),-82
C#CC1(OCC(O)CN2CCN(c3cccc(C(F)(F)F)c3)CC2)CCCCC1 (centres undefined),-80
Cc1ccc(CCNc2nc(-c3nnc(-c4ccccc4)o3)nc3ccccc23)cc1,i
O=C(O)CSc1nc(Nc2ccccc2)nc(N2CCOCC2)n1,i
CC(C)CNC(=O)c1nc2c(s1)CCN(C(=O)NCc1ccccc1)CC2,-84
Cc1ccsc1C(=O)N1C[C@@H](C)[C@]2(CCN(c3cccnc3)C2=O)C1,i
COc1cc(C(=O)N2CCC3(CC2)Nc2cc(C)ccc2-n2cccc23)cc(OC)c1OC,i
COCCN1CCN2CC(C(=O)O)CN(Cc3ccoc3)CC2C1 (centres undefined),i
CCOC(=O)c1noc2nc(C)n(Cc3nc(-c4cccc(OC)c4OC)oc3C)c(=O)c12,i
COc1ccc2c(c1)NC1(CCN(S(=O)(=O)c3c(C)cc(C)cc3C)CC1)c1cccn1-2,i
COc1ccc2c(c1)CCC/C2=N\NC(N)=S,-99.1
COc1ccc(-c2nc3c(s2)CN(S(=O)(=O)c2cccs2)CC3)cc1,-94.3
COc1cc([C@@H]2c3cc4c(cc3C(O[C@@H]3O[C@@H]5CO[C@@H](c6cccs6)OC5[C@H](O)[C@H]3O)C3COC(=O)[C@@H]32)OCO4)cc(OC)c1O (some centres undefined),-80.4
